± gives the standard deviation of the averaged measurements.
Columns and labels:
Conditions in all cases: concentration: 10 µM; 24 h
HCC1569 [1] = experiment: cell number relative to DMSO (% of DMSO); higher = more cells (less growth inhibition / toxicity)
Outline: (§1)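 Using 384-well plates with 800 cells per well in RPMI plus 10% FBS, HCC1569 and TDF cells were exposed to compounds at 10 µM, in triplicate, for 24 h at 37 °C. Imaging of six fields per well at ×10 followed H1.0 and DAPI staining. The reported quantity, H1.0 nuclear intensity or cell number, is a median of replicates given as percent of the plate control, and HCC1569 values were smoothed for positional effects.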

TDF [2] = experiment: as above
Outline: as §1

TDF [3] = experiment: H1.0 immunofluorescence intensity relative to DMSO (% of DMSO); higher = stronger H1.0 induction, active = 120 or more
Outline: as §1

HCC1569 [4] = experiment: H1.0 immunofluorescence intensity relative to DMSO (% of DMSO); higher = stronger H1.0 induction, active = 140 or more
Outline: as §1
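Throughout, for H1.0 immunofluorescence intensity relative to DMSO: TDF is a line of transformed human dermal fibroblasts of mesenchymal origin.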
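Throughout, for cell number relative to DMSO: TDF denotes transformed human dermal fibroblasts of mesenchymal origin.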

Row | SMILES | cell number (HCC1569 [1]) | cell number (TDF [2]) | H1.0 immunofluorescence intensity (TDF [3]) | H1.0 immunofluorescence intensity (HCC1569 [4])
1 | O=c1oc(Cl)c(Cl)c2ccccc12 [3,4-Dichloroisocoumarin] | 103 | 109 | 91.9 (inactive) | 88.1 (inactive)
2 | CC1=CCC2(C)CCC(O)(C(C)C)C2C(OC(=O)c2ccc(O)cc2)C1 (stereo unspecified) [Ferutinin] | 102 | 102 | 97.8 (inactive) | 107 (inactive)
3 | O=C(CCCCCCC(=O)Nc1ccccc1)NO | 101 | 95.7 | 121 (active) | 100 (inactive)
4 | Cn1cnc([N+](=O)[O-])c1Sc1ncnc2nc[nH]c12 [Azathioprine] | 99.15 ± 0.87 | 101.8 ± 0.74 | 94.9 (inactive) | 97.6 (inactive)
5 | O=C1NC(=O)C(c2ccccc2)(c2ccccc2)N1 [Phenytoin] | 104 | 98.5 | 95.8 (inactive) | 110 (inactive)
6 | N#CC(=C(N)Sc1ccc(N)cc1)c1ccccc1C(F)(F)F | 102 | 115 | 90.6 (inactive) | 126 (inactive)
7 | NC(=O)c1nnn(Cc2cc(Cl)c(C(=O)c3ccc(Cl)cc3)c(Cl)c2)c1N | 75 | 73.8 | 95.5 (inactive) | 151 (active)
8 | CC(=O)NCC1CN(c2ccc(N3CCOCC3)c(F)c2)C(=O)O1 (stereo unspecified) [Linezolid] | 104 | 99.7 | 93.4 (inactive) | 110 (inactive)
9 | O.O=c1c(O)c(-c2ccc(O)cc2O)oc2cc(O)cc(O)c12 | 104 | 94.5 | 100 (inactive) | 98.8 (inactive)
10 | CC(C)(C)NCC(O)c1ccc(O)c(CO)c1.CC(C)(C)NCC(O)c1ccc(O)c(CO)c1.O=S(=O)(O)O (stereo unspecified) [Albuterol hemisulfate] | 99.8 | 103 | 92.5 (inactive) | 107 (inactive)
11 | CSc1nc(N)c2ncn(C3OC(COP(=O)([O-])OP(=O)([O-])[O-])C(O)C3O)c2n1.[Na+].[Na+].[Na+] (stereo unspecified) [2-Methylthioadenosine diphosphate trisodium] | 99.9 | 92.9 | 99.2 (inactive) | 89.7 (inactive)
12 | CCCC(C(=O)OCCN(CC)CC)(c1ccccc1)c1ccccc1.Cl [SKF-525A hydrochloride] | 94 | 100 | 88.8 (inactive) | 102 (inactive)
13 | CC1CCC2(C(=O)O)CCC3(C)C(=CCC4C5(C)CCC(O)C(C)(C)C5CCC43C)C2C1C (stereo unspecified) [Ursolic acid] | 100 | 101 | 97.5 (inactive) | 93.7 (inactive)
14 | C1CNCCN1.COc1cc(C(O)CO)ccc1O.COc1cc(C(O)CO)ccc1O (stereo unspecified) [MHPG piperazine] | 100 | 108 | 106 (inactive) | 93.6 (inactive)
15 | COc1cc2ncnc(Nc3ccc(F)c(Cl)c3)c2cc1OCCCN1CCOCC1 [Gefitinib] | 82 ± 11 | 102 ± 10 | 98.9 (inactive) | 123 (inactive)
16 | O=c1ccc2cc3ccoc3cc2o1 [7H-furo[3,2-g]chromen-7-one] | 96.4 | 105 | 90.3 (inactive) | 93.5 (inactive)
17 | CN1CCN(CCCCN2C(=O)CN(/N=C/c3ccc(-c4ccc(Cl)cc4)o3)C2=O)CC1.Cl.Cl | 98.2 | 102 | 92.6 (inactive) | 115 (inactive)
18 | CCCN1CCCC[C@H]1C(=O)Nc1c(C)cccc1C.Cl.O | 99.7 | 103 | 99 (inactive) | 113 (inactive)
19 | CCCCCC(O)C=CC1C(=O)C=CC1CC=CCCCC(=O)O (stereo unspecified) [Prostaglandin J2] | 99.8 | 99.5 | 89.3 (inactive) | 100 (inactive)
